# Assay results taken from PubChem BioAssay (NCI).
# This is part of a sample that, as a whole, favours compounds with a hit. Of some 83,000 tested, about 20% had one in any assay.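 48-hour exposure, single concentration, 96-well plates; percent growth endpoint where 0 means no net growth. Active: below 10.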 Unmarked numbers belong to inactive results. Calls of active or inactive are those of the source.
# Experiments:
# Assay in all cases: NCI-60 one-dose screen, 48 h (100 = growth as untreated, 0 = no growth, -100 = all killed)
# Conditions in all cases: 10 µM unless noted
# [1] = test system: SR leukemia
# [2] = test system: RPMI-8226 leukemia
# [3] = test system: OVCAR-8 ovarian
# [4] = test system: OVCAR-5 ovarian
# [5] = test system: OVCAR-4 ovarian
# [6] = test system: SK-OV-3 ovarian
# [7] = test system: OVCAR-3 ovarian
# [8] = test system: HS 578T breast
# [9] = test system: NCI/ADR-RES ovarian
# [10] = test system: BT-549 breast
# [11] = test system: MDA-MB-435 melanoma
# [12] = test system: SW-620 colon
# [13] = test system: HCT-116 colon
# [14] = test system: HCC-2998 colon
# [15] = test system: KM12 colon
# [16] = test system: IGROV1 ovarian
# [17] = test system: T-47D breast
# [18] = test system: MCF7 breast
Compound,growth [1],growth [2],growth [3],growth [4],growth [5],growth [6],growth [7],growth [8],growth [9],growth [10],growth [11],growth [12],growth [13],growth [14],growth [15],growth [16],growth [17],growth [18]
CC(=O)Nc1ccc(C(=O)COc2cccc(/C=C3\CCc4ccccc4C3=O)c2)cc1,52.4%,19.6%,88.4%,104%,83.4%,95.5%,238%,99.7%,83%,66%,85.8%,47%,81%,93.7%,91%,–,–,–
C/C(=C\CCc1ccsc1)CC/C=C(\C)CCCN1CCSCC1,53.6%,58%,99.9%,–,84.3%,93.1%,82.3%,93.2%,84.9%,97.1%,85.9%,92%,77.7%,96.4%,84.3%,94.1%,70.1%,90.9%
Cc1cc(Br)c(C)cc1Br,83.7%,103%,101%,103%,103%,–,103%,105%,112%,99.9%,99.8%,108%,99.1%,115%,103%,137%,92.5%,98.2%
Oc1c(N=Nc2nn[nH]n2)ccc2ccccc12,106%,89.3%,91%,97.3%,–,97.7%,71.6%,91%,96.2%,83.2%,67.7%,101%,76.5%,103%,–,78.5%,97.7%,73.7%
Cc1nn(-c2ccccc2)c2nc(N)c(C3=NCCO3)nc12,104%,87.2%,95.9%,93.3%,–,94.2%,114%,82.2%,–,92.6%,101%,92.6%,95.8%,101%,104%,94.4%,77.5%,–
COc1ccc(-c2nnc3c4[nH]cnc4ncn23)c(OC)c1,15.5%,9.32% (active),18.4%,17%,36.8%,–,13.4%,54.4%,17.6%,–,13.2%,23.2%,14.8%,26.3%,22.5%,45.8%,28.5%,7.19% (active)
CCCCNCCCN(CCCC)CCCNCCCC,108%,99.6%,96%,108%,–,100%,107%,–,99.9%,97.2%,94.3%,101%,90.9%,103%,107%,99.5%,105%,95.8%
O=C(/C=C/c1ccc(C(F)(F)F)cc1)c1ccc(Nc2nc(NCCO)nc(NCCO)n2)cc1,-2.01% (active),1.43% (active),21.7%,64.3%,62.3%,–,25.8%,–,90.1%,21.3%,92.8%,1.28% (active),-25.4% (active),97.4%,19%,72.5%,37.2%,13.1%
C/C=C(/C(=C/C)c1ccc(O)cc1)c1ccc(O)cc1,15.5%,18.3%,48.3%,50.1%,58.6%,–,-1.49% (active),25.6%,24.3%,40.7%,-40.2% (active),25.6%,27%,61.7%,20.3%,36.2%,–,20.6%
O=C(N/N=C/c1cccc([N+](=O)[O-])c1)c1ccc(Br)o1,134%,85.9%,39.4%,107%,105%,–,111%,158%,101%,103%,106%,116%,100%,87.2%,109%,–,83.4%,78.1%
COc1ccc(Oc2ccccc2NC(=O)CNC(=O)c2cccc3ccccc23)cc1,23.7% [5 µM],27.4% [5 µM],17% [5 µM],40.9% [5 µM],67.2% [5 µM],–,-16.6% [5 µM] (active),–,15.3% [5 µM],30.9% [5 µM],1.66% [5 µM] (active),25.6% [5 µM],10.9% [5 µM],33.7% [5 µM],26.5% [5 µM],33% [5 µM],41.6% [5 µM],23.5% [5 µM]
CCN(CC)c1ccc(N=C2C=CC(=O)C=C2NC(C)=O)cc1,110%,89.8%,94%,108%,104%,–,74.2%,104%,105%,109%,124%,89%,97.9%,–,98.6%,96.7%,82.5%,82.6%
COc1ccc(-c2cc(-c3cccnc3)nc(S(=O)(=O)CC(=O)Nc3ccc(C)cc3)c2C#N)cc1OC,77.4%,79.8%,91.6%,120%,90.3%,–,95.4%,–,–,–,98.6%,98.3%,85.8%,91.9%,95.9%,107%,64%,88.4%
N#Cc1c(-c2ccccc2)cc(-c2ccccc2)n(CCCC(=O)O)c1=O,91.8%,103%,51.3%,104%,102%,–,112%,107%,–,83.6%,104%,105%,93%,103%,103%,99.4%,89.1%,60%
Cn1c(N2N=C(c3ccc(Cl)cc3)CC2c2ccccc2)nc(-c2ccccc2)c(C#N)c1=O (stereo not drawn),58.8%,54.9%,73.8%,99.6%,89.4%,–,71.7%,86.5%,82.9%,88.1%,83.6%,77.1%,51%,82.3%,78.3%,79%,64.4%,62.1%
Cc1ccc(-c2c3c(N)nc(-c4ccncc4)nc3nc3c2c(C)nn3-c2ccccc2)cc1,3.61% (active),62.5%,21.9%,65%,–,-22.1% (active),73.6%,32.7%,46.6%,59.4%,31.4%,39.5%,12.7%,99.8%,74.7%,71.7%,35.6%,1.86% (active)
Cc1cc2ccccn2c1C(=O)c1ccc(C(=O)c2ccccc2)cc1,-3.06% (active),82.1%,87.9%,87.8%,81.4%,–,96%,86%,72%,92.5%,91.3%,84.2%,88.7%,83.8%,113%,–,77.3%,96.5%
c1ccc(N2c3nc4ccccc4cc3Sc3cc4ccccc4nc32)nc1,77.7%,80.9%,88.8%,81.9%,102%,–,96.7%,83.2%,82.7%,–,115%,90.8%,98.5%,113%,–,–,82.6%,74%
COc1cc(C2CC(c3ccc(C)cc3)=NN2C=O)ccc1OCCN(C)C (stereo not drawn),89.2%,90.2%,92.6%,94.3%,97.9%,–,103%,–,90.9%,80.7%,102%,96.5%,88.9%,98.4%,101%,101%,–,92.5%

Compound,growth [1],growth [2],growth [3],growth [4],growth [5],growth [6],growth [7],growth [8],growth [9],growth [10],growth [11],growth [12],growth [13],growth [14],growth [15],growth [16],growth [17],growth [18]
c1cc[n+](Cc2ccnc3ccccc23)cc1,24.1%,97.1%,99.6%,103%,–,103%,118%,109%,109%,112%,100%,50.2%,21.1%,105%,103%,117%,106%,41.1%
CCCCOP(=O)(OCCCC)C(C(=O)OCC)C(CC(=O)OCC)C(=O)OCC (stereo not drawn),128%,109%,106%,100%,–,105%,123%,108%,113%,114%,104%,106%,112%,109%,111%,112%,114%,93.1%
COc1ccc(NC(=O)[C@@H]2C[C@H]2c2ccccc2)c(C(N)=O)c1,77.6%,100%,99.1%,102%,107%,–,98.9%,102%,99%,–,51.8%,90.9%,108%,94.7%,87.4%,-8.06% (active),91.1%,97.7%
CCCCCCCCCCCCCCCCCC1=NC(C)(CO)CO1 (stereo not drawn),118%,86.7%,97.6%,90.5%,–,97.8%,95.3%,92.5%,85.8%,92.9%,103%,108%,105%,98.3%,102%,101%,87.7%,121%
COc1ccc(-c2cc(-c3cccnc3)nc3sc(C(=O)Nc4ccccc4)c(N)c23)cc1OC,52.3%,0.963% (active),58.8%,86.8%,80.1%,–,71.4%,28.4%,54.4%,–,76.1%,85.5%,50.5%,80.3%,61.3%,68.9%,55.8%,65.4%
COC(=O)C1CCN(S(=O)(=O)c2ccc(-c3ccccc3)cc2)CC1,75.7%,144%,81.6%,106%,103%,–,114%,–,116%,129%,111%,102%,115%,103%,102%,–,–,–
COc1ccc2cc(C3=CC(=O)CCC3)ccc2c1,91.8%,92.6%,105%,98.7%,104%,–,106%,116%,95.6%,97.1%,93%,117%,92.5%,–,109%,104%,59.6%,110%
CC1CN(/N=C/c2ccc([N+](=O)[O-])o2)C(=N)O1 (stereo not drawn),107%,97.4%,96.6%,106%,101%,–,105%,105%,101%,117%,100%,98.2%,95.6%,98.3%,91.7%,98.3%,117%,84.8%
Oc1ccccc1/C=N/N1CCCCCC1,99.3%,99.6%,116%,105%,–,112%,108%,114%,101%,–,99.9%,108%,102%,95.8%,103%,–,102%,83.8%
CSc1nc2nc3c(nc2c(=O)n1C)C(=O)c1ccccc1C3=O,6.56% (active),-20.2% (active),-8.36% (active),-91.7% (active),-53% (active),–,-63.8% (active),-21.6% (active),-4.99% (active),-94.8% (active),-83.6% (active),-55.7% (active),-37.6% (active),-70.1% (active),-64.2% (active),-53% (active),-45.3% (active),-62.2% (active)
Cc1ccc(C(=O)Cc2ccccc2)c(O)c1,83%,115%,104%,99.1%,107%,–,110%,107%,108%,105%,115%,105%,108%,–,110%,107%,95.8%,99.9%
COc1c(Br)cc(C(c2cc(Br)c(OC)c(Br)c2)c2ccccc2C(=O)O)cc1Br,80.9%,88.7%,102%,99.1%,–,106%,109%,101%,98.8%,82.8%,104%,99.9%,90.2%,97.8%,103%,95.7%,93.6%,96.5%
Cc1cc(C)cc(S(=O)(=O)n2ccc(-c3ccc4c(c3)CCC(C)(C)O4)n2)c1,76.5%,73.2%,91%,116%,67.3%,–,87.9%,92.7%,79%,–,93.8%,88.3%,77.8%,88.2%,82.7%,105%,58.2%,81.5%
O=C1CSC(c2ccccc2Cl)N1c1nnc(Cn2nnc3ccccc32)o1 (stereo not drawn),76%,69%,82.5%,91.2%,81%,–,71.4%,103%,62.4%,98.9%,93.4%,93.2%,60.1%,86.4%,77.1%,79.6%,50.5%,86.8%
COc1cnc2c(c1)C(=O)c1c-2n(CCCNC(C)C)c(=O)c2cc(F)ccc12,-13.4% (active),-28.1% (active),-14.2% (active),-26.5% (active),-0.201% (active),–,-30.2% (active),16%,-16.1% (active),-17.9% (active),-6.52% (active),-8.49% (active),-76.5% (active),-49.8% (active),-17.7% (active),-5.18% (active),-11.5% (active),-3% (active)
COc1ccc2nc(NC(=O)CN3CCn4c(nnc4C(F)(F)F)C3)sc2c1,87.8%,90%,96.5%,97.9%,104%,–,93.7%,97%,93.6%,96%,90%,94.5%,99.4%,103%,79.3%,92.8%,95%,69.6%
FC(F)(F)c1ccc(-c2cnc(-c3nn[nH]n3)nc2NC2CCCCCC2)cc1,15.1% [50 µM],34.5% [50 µM],42.4% [50 µM],101% [50 µM],60.8% [50 µM],–,31% [50 µM],–,30.8% [50 µM],50.8% [50 µM],43.1% [50 µM],41.2% [50 µM],33.3% [50 µM],60.6% [50 µM],41.5% [50 µM],52.7% [50 µM],46.9% [50 µM],50.4% [50 µM]
CCOC(=O)c1cc2oc(/C=C/c3cc(=O)c4cc(Cl)ccc4o3)cc2[nH]1,87.9%,94.3%,105%,89.3%,89.6%,–,72.3%,71.2%,–,53.5%,88.2%,82.5%,81.2%,98.1%,62.8%,–,68.4%,40.2%
